Results from PubChem BioAssay (NCATS).
“And” between values parts separate entries of the source, which are not always exact repeats. Identical values can stand only once. Records with an inconclusive call do not appear. A structure can be active in one record and inactive in another. The source made the active and inactive calls. Calls follow the shape of the dose curve; as a rule, active = well fitted inhibition curve with a large enough effect; inconclusive = small, poorly fitted or top-dose-only effect; inactive = no such curve, though single readings can be large or run the other way.

molecular target: Cytochrome P450 2D6 (Homo sapiens) (UniProt P10635); assay: qHTS Assay for Inhibitors and Substrates of Cytochrome P450 2D6 (AID 891); conditions: recombinant CYP2D6, luciferin-ME EGE luminescence; series mostly up to 57.1 µM; activity change, negative = inhibition: at the top concentration; also: nearly all actives have a fitted effect of over 60% in size
Sequence (P10635 whole entry, looked up): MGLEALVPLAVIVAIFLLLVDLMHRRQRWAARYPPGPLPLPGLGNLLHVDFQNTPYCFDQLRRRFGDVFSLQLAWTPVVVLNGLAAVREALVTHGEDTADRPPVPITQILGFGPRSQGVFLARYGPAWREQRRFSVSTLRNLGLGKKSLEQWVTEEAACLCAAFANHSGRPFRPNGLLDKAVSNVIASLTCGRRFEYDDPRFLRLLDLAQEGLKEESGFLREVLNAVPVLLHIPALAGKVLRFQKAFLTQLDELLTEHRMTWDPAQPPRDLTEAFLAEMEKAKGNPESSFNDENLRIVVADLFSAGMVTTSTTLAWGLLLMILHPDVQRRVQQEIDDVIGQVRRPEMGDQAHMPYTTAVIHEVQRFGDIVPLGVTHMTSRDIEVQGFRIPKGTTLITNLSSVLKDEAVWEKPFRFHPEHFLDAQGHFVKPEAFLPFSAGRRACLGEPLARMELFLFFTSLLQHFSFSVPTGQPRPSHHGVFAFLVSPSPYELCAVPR
Protocol: NIH Molecular Libraries Screening Centers Network [MLSCN]
NIH Chemical Genomics Center [NCGC]
The P450 gene superfamily is involved in the metabolism and clearance of xenobiotics. This assay used human CYP2D6 to measure the demethylation of ethylene glycol ester of luciferin 6' methyl ether (Luciferin-ME EGE; […]) to luciferin. The luciferin is then measured by luminescence after the addition of a luciferase detection reagent. Luciferin-ME EGE concentration in the assay was equal to its Km for CYP2D6. Inhibitors and some substrates limit the production of luciferin, and decrease measured luminescence.
NCGC Assay Protocol Summary:
Two uL of enzyme and substrate mix (final concentrations: 5nM CYP2D6, 30uM Luciferin-ME EGE, 100mM KPO4) were dispensed into a white, solid bottom 1536-well microtiter plate. 23nL of compound was transferred by a pin tool. The plate was incubated at room temperature for 10 min. Two uL of an NADPH regeneration solution (Promega supplied reagent) was dispensed and the reaction was allowed to continue for 60 min at room temperature. Then the reaction was stopped by reconstituted luciferin detection buffer. After another 20 min of incubation the plate was read on the ViewLux (Perkin Elmer) at 60 sec exposure and 2x2 binning. This protocol was carried out with Promega-Glo reagents and further information can be found at http://www.promega.com/tbs/tb325/tb325.pdf. Data were normalized to the to AC100 inhibition (1.43 uM quinidine).
Keywords: P450, CYP2D6, Luciferase, MLSMR, MLSCN, NIH Roadmap, qHTS, NCGC
% is scaled to controls: 0 for no effect and ±100 for the full control effect; potency is read from the fitted curve at half-maximal effect.

Row | Structure (SMILES) | Potency | activity change, negative = inhibition
1 | c1ccc(N2CCN(CCCOc3ccc4c(c3)OCO4)CC2)cc1 | 0.126 µM (active) | 
2 | C=CCN1CCN(c2nc3ccccc3nc2C#N)CC1 | 1.26 µM (active) | 
3 | CC(C)NC[C@H](O)c1ccc2ccccc2c1 | 3.16 µM (active) | 
4 | C[C@H](NC[C@H](O)CP(=O)(O)Cc1ccccc1)c1ccc(Cl)c(Cl)c1 | 0.0501 µM (active) | 
5 | COC(=O)C1=C(C)NC(C)=C([N+](=O)[O-])[C@@H]1c1ccccc1C(F)(F)F | 6.31 µM (active) | 
6 | CCCCOc1cc(C[C@@H]2CNC(=O)N2)ccc1OC |  | -1.72% (inactive)
7 | CC1=C(\C=C/C(C)=C/C=C\C(C)=C\C(=O)O)C(C)(C)CCC1 | inactive and 2 µM (active) | 
8 | CNc1ncnc2c1ncn2[C@H]1C[C@H](OP(=O)(O)O)[C@H](COP(=O)(O)O)O1 | 5.01 µM (active) | 
9 | C[C@]12CC3CC(N)(C1)C[C@@](C)(C3)C2 | 0.316 µM (active) | 
10 | C[C@H](N=C(NC#N)Nc1ccncc1)C(C)(C)C |  | 0.296% (inactive)
11 | CC[N+](C)(CC)CCC[n+]1c(-c2ccccc2)c2cc(N)ccc2c2ccc(N)cc21 | 6.31 µM (active) | 
12 | N[C@@H](Cn1cc(I)c(=O)n(Cc2ccc(C(=O)O)cc2)c1=O)C(=O)O | 2.51 µM (active) | 
13 | C[C@@H](/C=C\c1cccc(Oc2ccc(F)cc2)c1)N(O)C(N)=O | 25.1 µM (active) | 
14 | CSc1nc(N)c2ncn([C@H]3O[C@H](COP(=O)(O)OP(=O)(O)OP(=O)(O)O)[C@@H](O)[C@@H]3O)c2n1 |  | 4.93% (inactive)
15 | COc1ccc(-c2ccc(=N)n(CCCC(=O)O)n2)cc1 | 3.98 µM (active) | 
16 | NC(=NC1C2CC3CC(C2)CC1C3)Nc1ccc(I)cc1 (stereo not given) | 0.0398 µM (active) | 
17 | Cc1c(O)c(=O)c2ccccc2n1C |  | 2.15% [at 11.4 µM] (inactive)
18 | N[C@@H](C(=O)O)[C@H](CC(=O)O)c1ccc(Cl)cc1 | 2.51 µM (active) | 
19 | CC(C)(C)OC(=O)C1=NOC2(C=CC(=O)C=C2)C1 |  | -10.1% [at 11.4 µM] (inactive)
20 | COC(=O)C(C(C)=O)C(=O)C(Cc1ccccc1)NC(=O)OCc1ccccc1 (stereo not given) |  | -1.19% [at 11.4 µM] (inactive)

Row | Structure (SMILES) | Potency | activity change, negative = inhibition
21 | CSc1ccc2c(c1)[C@H](N1CCN(C)CC1)Cc1ccccc1S2 | 3.98 µM (active) and 1.58 µM (active) and 316 nM (active) | 
22 | CO[C@@]12C[C@@H](COC(=O)c3cncc(Br)c3)CN(C)[C@H]1Cc1cn(C)c3cccc2c13 | 39.8 nM (active) and 2.5 nM (active) and 20 nM (active) | 
23 | O=C(c1ccc(F)cc1)C1CCN(CCCCc2ccccc2)CC1 | 0.0126 µM (active) | 
24 | COc1ccc(C(=O)Oc2cc(OC)cc(OC)c2C(C)=O)cc1 |  | 5.18% [at 11.4 µM] (inactive)
25 | CC(=O)c1ccc(OCc2ccccc2)c(C)c1O |  | -4.53% [at 11.4 µM] (inactive)
26 | CN1CCN(C2=Cc3ccccc3Oc3ccc(Cl)cc32)CC1 | 0.0398 µM (active) | 
27 | COC(=O)C1=NOC2(C=C(Br)C(OC)=C(Br)C2=O)C1 (stereo not given) |  | -8.27% [at 11.4 µM] (inactive)
28 | CNCC[C@H](Oc1ccccc1OC)c1ccccc1 | 5.01 µM (active) and 1.26 µM (active) | 
29 | O=C1CC2(CCCC2)CC(=O)N1CCNC[C@H]1COc2ccccc2O1 | 0.126 µM (active) | 
30 | C=C(CC(=O)OC)C[C@]1(CC(=O)OC)CC2(CC=C(C)C)C(=O)C(C(=O)c3ccccc3)=C(OC(=O)c3ccc(Br)cc3)C(CC=C(C)C)(C1)C2=O (stereo not given in full) |  | -5% [at 11.4 µM] (inactive)
31 | CCCCCCCCC(=O)NCc1cc(OC)c(O)cc1I | 7.94 µM (active) | 
32 | C=CCC1(O)C=CCC2C3C4C(OC(C)(C)C)C2C1C34 (stereo not given) |  | -4.54% [at 11.4 µM] (inactive)
33 | CC[C@H](C)N(C)C(=O)c1cc2ccccc2c(-c2ccccc2Cl)n1 |  | -0.0247% (inactive)
34 | COc1cc(-c2ccc(N=Nc3ccc4c(S(=O)(=O)O)cc(S(=O)(=O)O)c(N)c4c3O)c(OC)c2)ccc1N=Nc1ccc2c(S(=O)(=O)O)cc(S(=O)(=O)O)c(N)c2c1O |  | 0.977% (inactive)
35 | COc1ccccc1N1CCN(C[C@@H](O)COc2cccc3ccccc23)CC1 | 794 nM (active) and 316 nM (active) and 126 nM (active) | 
36 | CC[N+](CC)(CC)CCOc1ccc(/C=C\c2ccccc2)cc1 | 7.94 µM (active) | 
37 | CCCCCCCC1=CC2=CC(=O)C(C)(O)C(=O)C2=CN1CCCC (stereo not given) | 3.16 µM (active) | 
38 | COc1cc(/C=C(\C#N)C(N)=O)cc(CSc2nc3ccccc3s2)c1O | 0.0251 µM (active) | 
39 | O=C(NCCCN1CCCCCC1)[C@@H](c1ccccc1)C1CCCCC1 | 0.631 µM (active) | 
40 | C[C@@H](CCCCC(=O)Nc1ccc(C(F)(F)F)cc1)NCCc1cnc[nH]1 | 5.01 µM (active) | 
